# Measurements as given in PubChem BioAssay AID1259417 (TB Discovery Research, Infectious Disease Research Institute, 2018).
# Out of some 1,100 compounds screened, about 760 (69%) were called active. How the calls were made is not given here. So high a share suggests a set chosen from earlier hits. This is one part of the list.
# Assay: M. tuberculosis growth inhibition, HTS (AID 1259417);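 further: bacteria grown with compound for 5 days at 37 °C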
# Conditions: stronger effect = higher value, concentration not given here
# [1] = M. tuberculosis DsRed fluorescence growth inhibition
# [2] = M. tuberculosis growth inhibition
Compound,inhibition [1],inhibition [2] [%]
Cc1ccc(-c2nnc(NC(=O)c3ccccc3Cl)o2)c(C)c1,24.1% (active),62.8
COc1ccc(C(=O)Oc2ccc(C(=O)OCc3ccccc3)cc2)cc1OC,3.52% (inactive),-20.9
Cc1cccc(OCC(O)CN2CCN(C(c3ccccc3)c3ccccc3)CC2)c1C (configuration not stated),-6.14% (inactive),-29.9
O=C(OCC#CCSc1nnc(-c2ccc([N+](=O)[O-])cc2)o1)c1cccs1,65.7% (active),72.9
Clc1ccc(OCCCCCn2ccnc2)c(Cl)c1,100% (active),99.3
COC(=O)c1ccc(CSc2nnc(-c3ccncc3)o2)o1,14.3% (active),39.6
Cc1cc(=O)oc2cc(OCC(=O)OC3CCCCC3)ccc12,36.4% (active),72.1
COC(=O)CSc1ccc(C#N)c(SCC(=O)OC)c1,-1.74% (active),42.7
Cc1ccc(OCCN2CCN(c3nc(NCc4ccccc4)c4ccccc4n3)CC2)cc1,-1.14% (inactive),-0.136
CC1(C)C=Cc2c(nc3ccccc3c2NCc2ccccc2)C1,16.7% (active),35.8
Brc1ccc2ncnc(Nc3ccc(N4CCCC4)cc3)c2c1,100% (active),99.7
Cc1ccc2nc(/C(C#N)=C/c3c[nH]c4ccc(Br)cc34)[nH]c2c1,19.3% (inactive),22.8
Cc1ccc(-c2ccc(OCC(=O)OCc3ccccc3)cc2)cc1,53.2% (active),82.9
CCOC(=O)COc1cc(OCC(=O)OCC)c2c(=O)cc(-c3ccccc3)oc2c1,63.7% (active),71.2
COc1cc(OC)cc(C(=O)NC(=S)N2CCCCCC2)c1,3.24% (inactive),-3.75
O=C(NCCN1CCOCC1)c1ccc([N+](=O)[O-])cc1[N+](=O)[O-],98.1% (active),94.6
O=C(COc1ccc(Cl)cc1)Nc1ccc(Cc2ccncc2)cc1,-0.257% (inactive),-2.75
O=C(OCC#CCSc1nnc(-c2ccccc2)o1)c1ccco1,44% (active),10.3
CCCCCn1c(NCc2ccc(N(C)C)cc2)nc2ccccc21,-0.00251% (inactive),-15.7
c1ccc(OCc2nn3c(-c4n[nH]c5c4CCC5)nnc3s2)cc1,99.1% (active),99.6
COc1cccc(Nc2nc(-c3ccccn3)cs2)c1,93.6% (active),93.4
CCOC(=O)C(C)Sc1nnc(NC(=O)c2ccc(C)c([N+](=O)[O-])c2)s1 (configuration not stated),-5.3% (inactive),0.339

Compound,inhibition [1],inhibition [2] [%]
COc1cccc(C(=O)Nc2sc3c(c2C(N)=O)CCCCCC3)c1,-2.93% (inactive),-15.5
CCn1nnc(NC(=O)COc2ccc(C3CCCCC3)cc2)n1,37% (active),86.6
Cc1ccc(NC(=O)C(=O)NNC(=O)c2ccco2)cc1Cl,6.77% (inactive),7.85
CCn1ccnc1CN(C)Cc1cn(-c2cccc(C)c2)nc1-c1cccc(F)c1,18.2% (inactive),15.5
CCOc1cc(CNC(C)C23CC4CC(CC(C4)C2)C3)cc(Cl)c1OCC(=O)NC(C)(C)C (configuration not stated),99.2% (active),98.2
CCCCCCc1cc2cc(C(=O)NC)c(=N)oc2cc1O,-2.33% (inactive),-16.9
COC(=O)c1c(NC(=O)c2c(F)c(F)c(F)c(F)c2F)sc2c1CCC2,98.2% (active),95.8
CC12CCC(C(=O)Nc3ccc(OC(F)(F)F)cc3)(CC1=O)C2(C)C (configuration not stated),94.8% (active),81.6
CN(C)c1ccc(Nc2ncnc3ccc(Br)cc23)cc1,100% (active),99.4
COC(=O)COc1ccc(NC(=O)c2ccccc2Br)cc1,76.3% (active),91.1
CCOC(=O)CSc1ncnc2c1cnn2-c1ccc(C)cc1C,39.4% (active),77.1
CCOC(=O)C(/C=C(\C#N)C(=O)OCC)=C(/N)N1CCN(c2ccc(Cl)cc2)CC1,46% (active),46.9
O=c1c2cc(Cl)ccc2oc2nc3n(c(=O)c12)CCCS3,99.1% (active),98.2
Clc1ccc(C2=CC(c3ccc(Cl)cc3)n3nnnc3N2)cc1 (configuration not stated),43.4% (active),39.3
Cc1ccc(-c2nnc(SCC#CCOC(=O)c3ccco3)o2)cc1,35.7% (active),20.4
Cc1cc(C)c(-n2c(O)c(/C=C3\C=CC=N3)c(=O)[nH]c2=O)c(C)c1,97.7% (active),98.6
Cc1cc(Nc2ccccc2)n(-c2nc3ccccc3[nH]2)n1,86.8% (active),93.2
Cc1ccc2c(C)nc(Nc3nc(CSc4nc5ccccc5s4)cc(=O)[nH]3)nc2c1,-4.65% (inactive),-12.8
CCN(CC)c1cccc(Oc2nc([N+](=O)[O-])nn2C)c1,96.8% (active),95.7
O=[N+]([O-])c1ccc(N2CCN(CCO)CC2)cc1NCCOc1cccc2ccccc12,10.3% (inactive),-3.69
CC1=CC(C)(C)Nc2ccc(OC(=O)c3cccs3)cc21,49.6% (active),74.6
CCc1cc(C(=O)OC)c(NC(=S)NCc2ccc(Cl)c(Cl)c2)s1,96.8% (active),88.4

Compound,inhibition [1],inhibition [2] [%]
Cc1ccc(Nc2nc(N3CCN(C)CC3)nc(N)c2[N+](=O)[O-])cc1C,61.4% (active),61.7
O=C(Cn1nc(CNc2ccc(Cl)cc2)[n+]2c1CCCCC2)c1ccc(Br)cc1,92.9% (active),94.4
CCOC(=O)COc1ccc(C(=O)Nc2cccc(Cl)c2C)cc1,97.7% (active),97.9
COC(=O)COc1cccc(NC(=O)c2ccc(Cl)cc2)c1,50% (active),72.5
O=C(Nc1nnc(-c2ccc3c(c2)CCCC3)o1)c1ccccc1Cl,-2.21% (inactive),-7.28
COc1cc(NC(=O)c2cc3ccccc3o2)ccc1NC(=O)c1ccccc1Cl,2.65% (inactive),-0.577
CCOc1ccc2ccccc2c1C(=O)Nc1sc(C)c(C)c1C(N)=O,9.82% (inactive),9.7
Cc1ccc(CSCC(=O)Nc2ccccc2)cc1,3.53% (active),35.4
Cc1ccc2sc(N(CCCn3ccnc3)C(=O)c3ccco3)nc2c1C,98.6% (active),98.1
O=C(Nc1nnc(-c2ccco2)o1)c1cccc(C(F)(F)F)c1,88.4% (active),94.4
Cc1cc(NS(=O)(=O)c2ccc(NC(=O)c3ccc(C(C)(C)C)cc3)cc2)no1,19.1% (inactive),12.2
Cc1cc(OCC(=O)NC2C3CC4CC(C3)CC2C4)cc(C)c1Br (configuration not stated),98.6% (active),72
COc1ccc(-c2nnc(NC(=O)c3ccc(Cl)s3)o2)cc1,75.4% (active),80.6
CC(=O)N(C)c1ccc(OCC(O)Cn2c3ccc(Cl)cc3c3cc(Cl)ccc32)cc1 (configuration not stated),0.0147% (inactive),-14.7
CS(=O)(=O)Cc1nc2ccccc2oc1=O,99.8% (active),99.5
COc1ccc(Cc2nnc(SCC(=O)NCCc3ccccc3)o2)cc1,98% (active),96.2
CCCCNC(=O)COC(=O)c1cc(Br)ccc1Cl,11.3% (active),63.4
Cc1ccc(Nc2ccccc2N)cc1,99.5% (active),99.1
Fc1cccc2sc(Nc3nc(-c4ccccn4)cs3)nc12,99.5% (active),101
COc1ccc(C(=O)C(CN2CCOCC2)c2ccccc2)cc1 (configuration not stated),42.8% (active),77
O=C(Nc1nnc(-c2ccc(Cl)s2)o1)c1ccc([N+](=O)[O-])o1,95.4% (active),87.9
Cc1nc2ccccc2n1CC(O)COc1ccc(C2C=CCC2)cc1 (configuration not stated),101% (active),101

Compound,inhibition [1],inhibition [2] [%]
Cc1ccc2sc(N(CCCn3ccnc3)C(=O)c3cccs3)nc2c1C,98.3% (active),99.1
Cc1ccc(-c2nnc(NC(=O)CCOc3ccccc3)o2)c(C)c1,61.8% (active),78.2
Cc1cc(OC(=O)C2CC2)c2c3c(c(=O)oc2c1)CCCC3,22% (inactive),21.7
CCOC(=O)CSc1nc(-c2ccccc2)ns1,51.6% (active),86.5
O=C(Nc1nnc(C2=COCCO2)o1)c1cccc(Cl)c1,12.5% (inactive),27.2
COc1cc(/C=C/c2ccc3c([N+](=O)[O-])cccc3n2)ccc1OCC(=O)O,89.6% (active),92.7
CCc1ccc(/C=C/C(=O)C2C(=O)c3ccccc3C2=O)cc1,100% (active),99.5
CC1=Nc2c(ccc3cccnc23)C1(C)C,8.5% (active),35.9
Cc1ccc(C(=O)NCCSC(C)(C)C)cc1[N+](=O)[O-],-1.92% (inactive),-26.5
CCOC(=O)CSc1cc(C)nc2ccc(C)cc12,96.8% (active),99.3
Cn1c(NC(=O)c2ccccc2)nc2ccccc21,98.3% (active),99.7
Cn1c(COc2cccc3ccccc23)nnc1SCC(=O)OC1CCCCC1,76.6% (active),92.4
CCOC(=O)c1c(C)n(C)c2ccc(OC(C)C(=O)OC)cc12 (configuration not stated),3.6% (inactive),19.3
Brc1ccc(Nc2nc(-c3ccccn3)cs2)cc1,91% (active),94.1
C=CCSc1nnc(-c2ccc([N+](=O)[O-])cc2)o1,99.2% (active),99.1
CCOC(=O)COc1ccc(S(=O)(=O)Nc2cccc(Cl)c2C)cc1,14.4% (active),55.5
O=C(Nc1ccc(S(=O)(=O)N2CCC(c3nc4ccccc4[nH]3)CC2)cc1)c1cccc(Cl)c1,0.997% (inactive),-16
COc1cccc(C(=O)NC(=S)Nc2ccc(N3CCN(C(=O)c4cccs4)CC3)c(Cl)c2)c1,62% (active),11.5
CCc1cccc2sc(N(CCCn3ccnc3)C(=O)C=Cc3cccs3)nc12,97.8% (active),99.1
CCOC(=O)C(Oc1ccc2oc(C)c(C(=O)OC)c2c1)c1ccccc1 (configuration not stated),-0.568% (inactive),-19.6
